# Test results as given in PubChem BioAssay AID602438 (Sanford-Burnham Center for Chemical Genomics, 2012).
# “And” between values parts separate entries of the source, which are not always exact repeats. Equal entries are not always repeated. Out of some 360,000 compounds screened, about 3,100 (0.86%) were called active. This is one part of a sample in which actives are shown more often than they occur. Values without a mark were called inactive.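 The calls were made as follows: active = inhibition or corrected inhibition above about 18%, plus a signal ratio from 0.5 to 1.5 (limit read from the data, passing the limit was not always enough); inactive = the rest.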
# Biological target: Neuropilin-1 (Homo sapiens) (UniProt O14786)
# Test: modulators of CendR peptide binding to NRP-1, primary screen, biochemical, fluorescence polarization, uHTS (AID 602438)
# Settings: FAM-RPARPAR peptide binding to NRP-1, fluorescence polarization; at 25 µM; stronger effect = higher value
# Neuropilin-1 (Homo sapiens), sequence (O14786 whole entry, looked up): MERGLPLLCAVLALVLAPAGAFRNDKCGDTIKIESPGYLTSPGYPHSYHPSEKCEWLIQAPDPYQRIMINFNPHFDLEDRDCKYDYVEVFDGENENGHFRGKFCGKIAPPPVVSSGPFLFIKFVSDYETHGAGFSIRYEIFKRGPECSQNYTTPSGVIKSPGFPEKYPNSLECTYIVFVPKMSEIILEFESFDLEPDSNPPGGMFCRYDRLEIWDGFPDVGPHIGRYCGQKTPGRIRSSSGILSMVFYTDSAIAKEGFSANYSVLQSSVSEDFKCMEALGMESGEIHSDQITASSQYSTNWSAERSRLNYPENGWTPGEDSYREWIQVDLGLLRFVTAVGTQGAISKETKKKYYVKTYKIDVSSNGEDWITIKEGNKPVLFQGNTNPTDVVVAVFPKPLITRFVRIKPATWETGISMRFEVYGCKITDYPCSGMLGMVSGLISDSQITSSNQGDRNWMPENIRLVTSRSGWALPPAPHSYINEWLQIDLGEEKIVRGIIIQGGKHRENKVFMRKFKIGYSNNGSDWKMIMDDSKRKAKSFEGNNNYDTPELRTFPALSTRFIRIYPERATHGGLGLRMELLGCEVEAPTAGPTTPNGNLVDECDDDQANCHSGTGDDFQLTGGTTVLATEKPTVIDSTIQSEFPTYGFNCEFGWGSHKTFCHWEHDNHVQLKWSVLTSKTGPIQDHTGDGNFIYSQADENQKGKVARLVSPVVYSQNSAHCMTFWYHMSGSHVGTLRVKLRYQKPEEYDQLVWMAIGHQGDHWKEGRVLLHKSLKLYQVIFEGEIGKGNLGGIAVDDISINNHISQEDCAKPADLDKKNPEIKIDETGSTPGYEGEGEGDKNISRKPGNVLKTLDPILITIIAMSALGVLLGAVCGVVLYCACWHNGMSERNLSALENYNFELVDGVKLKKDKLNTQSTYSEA
row,SMILES,inhibition
1,Cc1cccc(N2CCN(C(c3ccc(N(C)C)cc3)c3nnnn3C(C)(C)C)CC2)c1C (stereo not given),-6.2%
2,COc1cc(/C=C/C2=CC(C)(C)NC(=S)N2)cc(OC)c1OC,3.9%
3,COc1ccc(Cl)cc1NC(=O)NCC1CCN(Cc2ccccc2F)CC1,-1%
4,COc1ccccc1C(=O)COC(=O)COc1ccc(C#N)cc1,28.5% (active)
5,C[n+]1ccc(C(=O)NCc2ccccc2)cc1,8.4%
6,O=C(O)C(c1cccs1)C1(O)CCCCC1 (stereo not given),27.7% (active)
7,CCOC(=O)C1CCN(C(=O)c2ccccc2N(C)S(=O)(=O)c2ccccc2)CC1,7.6%
8,CCOCCCn1c(SCC(=O)Nc2cc(OC)ccc2OC)nc2ccccc2c1=O,6.3%
9,COC(CNC(=O)c1ccc2c(c1)ncn2-c1cc(C)cc(C)c1)OC,-2.4%
10,C[C@@H]1CC[C@]2(O[C@@H](CCO)C[C@H](O)[C@H]2O)O1,-18.9%
11,Cc1ccc(N(C(=O)CNC(=O)c2ccco2)C(C(=O)NC2CCCC2)c2ccncc2)cc1 (stereo not given),18.5% (active)
12,O=C1C2C3C=CC(C3)C2C(=O)N1c1ccc(-c2nc3ccccc3c(=O)o2)cc1 (stereo not given),0.6%
13,O=C1CCN(CCCc2ccccc2)CCN1CCO,5.5%
14,COC(=O)CCCC1=CC2=C(c3ccccc3)C(=O)C(C)(OC(=O)C3CCCC3)C(=O)C2=CN1c1ccc(OC)cc1 (stereo not given),-6.8%
15,CCOC(=O)c1ccc(NC(=S)N2CCN(c3ccccn3)CC2)cc1,11.2%
16,CC(=O)Nc1ccc(NC(=O)COc2ccccc2C(=O)Nc2cccc(Cl)c2Cl)cc1,4.5%
17,Cc1ccc2c(c1)C1CN(C)CCC1N2C(=S)Nc1ccc(Cl)cc1Cl (stereo not given),-11.4%
18,Cc1nc2ccc(C(=O)O)cc2[nH]1,24.6% (active)
19,Cc1ccc(C(=O)NC(C)C(c2cccs2)N2CCOCC2)cc1C (stereo not given),-2%
20,c1ccc(CCC2=NCCn3cccc32)cc1,-28.1% and -1.3%

row,SMILES,inhibition
1,COc1ccc(-c2oc3ncnc(NCCCO)c3c2-c2ccc(OC)cc2)cc1,4.1%
2,COc1ccccc1N(CC(=O)N1CCCCC1)S(=O)(=O)c1ccccc1,-3.8%
3,COC(C[C@@H](O)C[C@@H](O)[C@H](C)OCc1ccccc1)OC,17.1%
4,O=C(NC1CCCC1)C(NS(=O)(=O)c1ccc(Br)s1)c1ccccc1 (stereo not given),-3%
5,O=C(OCC(=O)N1CCN(c2ccccc2)CC1)c1ccc([N+](=O)[O-])s1,-3.7%
6,COC(=O)[C@@]1(Cc2ccc(F)cc2)[C@H]2c3cc(C(=O)N4CCCC4)n(C[C@H](O)CO)c3C[C@H]2CN1C(=O)c1ccccc1,-11.6%
7,CCCCn1nnnc1C(c1cc2ccccc2o1)N(C)Cc1ccc(Cl)c(Cl)c1 (stereo not given),26.3% (active)
8,CC(=O)NNc1cc(=O)c2c(=O)n(C)c(=O)n(C)c2[nH]1,21.9% (active)
9,Cc1cc(=O)oc2c(C)c(OCC(=O)NCCc3ccc(S(N)(=O)=O)cc3)ccc12,-18.3%
10,CCOC(=O)c1cccnc1NC(=O)c1ccncc1,-9.5%
11,CCCc1ccc(OCc2ccc(C(=O)N/N=C/c3cccc([N+](=O)[O-])c3)o2)c(OC)c1,-4.8%
12,COCC1CCN(C(=O)CCc2nnc(C3(c4ccc(Cl)cc4)CCC3)o2)C1 (stereo not given),11.4%
13,CC(=O)OCc1cc(=O)n(C)c(=O)n1C,14.5%
14,Cc1ccc(C2NC(=S)NC3=C2N2CCC3CC2)cc1 (stereo not given),11.9%
15,Nc1cccc(OCCCCCOc2cccc(N)c2)c1,7%
16,Cc1cc2c(cc1C)N(C(=O)CN1C(=O)c3ccccc3C1=O)C(C)(C)c1ssc(=S)c1-2,23.1% (active)
17,Cc1cc(=O)oc2c(C)c(OC(C)C(=O)NC3CCN(Cc4ccccc4)CC3)ccc12 (stereo not given),12.6%
18,Cc1cc(NC(=O)CSc2nc(=O)cc(N)n2-c2ccc(F)cc2)no1,8.7%
19,Cc1cccc(C)c1NC(=O)C(c1cccc(F)c1)N1CCN(C)CC1 (stereo not given),1.1%
20,COc1cc2c(cc1O)C(SC)=NC(C)(C)C2,9%

row,SMILES,inhibition
1,C#CC(C)(C)NC(=O)c1cnc(-c2ccccc2)nc1-c1ccccc1,-0.8%
2,COC(=O)Nc1ncc(CN2CCCCC2)s1,6.1%
3,O=C1OC(Cc2ccccc2)C(c2ccccc2)C1=O (stereo not given),24.2% (active)
4,NC(=O)CSc1nnc(-c2cccc(S(=O)(=O)N3CCOCC3)c2)o1,-9.5%
5,CCOC(=O)c1c(NC(=O)CCl)sc(C(=O)N(CC)CC)c1C,-0.5%
6,CC1C(=O)N(Cc2cn(CC3CCCCC3)nn2)CCS(=O)(=O)N1Cc1ccc(-c2cccc(N(C)C)c2)cc1 (stereo not given),-7%
7,O=C(Cc1ccc(S(=O)(=O)N2CCOCC2)s1)N1CCN(c2ccc(C(F)(F)F)cc2[N+](=O)[O-])CC1,27.6% (active)
8,CCN(CCCCOC(=O)c1ccc(OC)c(OC)c1)C(C)Cc1ccc(OC)cc1 (stereo not given),-0.7%
9,Cc1ccc(C)c(NC(=O)C(c2ccccc2)N2CCN(CC(=O)NC3CC3)CC2)c1 (stereo not given),-1.3%
10,O=C(CSc1n[nH]c(-c2cccnc2)n1)Nc1ccnc2ccccc12,-6.1%
11,Clc1ccc(Cc2nnc(-c3cccs3)o2)cc1,-15.6%
12,CC(NCc1ccccc1OC1CCCC1)c1ccccc1 (stereo not given),-0.1%
13,Cn1c(=O)c2c(nc(OCc3cccnc3)n2Cc2ccccc2)n(C)c1=O,28.5% (active)
14,COc1cccc(C2/C(=C(/O)c3ccc(F)cc3)C(=O)C(=O)N2CCN(C)C)c1 (stereo not given),4%
15,O=C1c2ccccc2C(O)N1Cc1ccccc1 (stereo not given),-0.3%
16,Cc1cc(Cl)ccc1C(=O)C1CCCN(C(=O)c2nonc2C)C1 (stereo not given),-2.6%
17,COc1cccc(N(C(=O)c2ccn[nH]2)C2(C(=O)Nc3c(C)cccc3C)CCCCC2)c1,20.6% (active)
18,COc1ccccc1-c1nnc2n1N=C(c1ccc(OC(F)F)c(OCC3CC3)c1)CS2,18.8% (active)
19,Cc1ccc(F)c(S(=O)(=O)NC(=O)C2(C)CCN2C(=O)CCc2cccs2)c1 (stereo not given),0.1%
20,O=C(CCNC(=O)c1ccccc1Cl)NN=Cc1ccco1,10.2%
